Laboratory results: PubChem BioAssay (NCATS)
Records with an inconclusive call do not appear. The source made the active and inactive calls. Unless noted, calls come from the whole dose curve; as a rule, active = well fitted curve in the direction sought with a large enough effect; inconclusive = small, poorly fitted or top-dose-only effect, or another doubt; inactive = no such curve, though single readings can be large; an effect the other way counts as inactive or inconclusive.

What was measured:
[1] = qHTS assay for small molecule antagonists of peroxisome proliferator-activated receptor delta signaling (AID 588535; active = well fitted inhibition curve with a large enough effect in the signal ratio, with a control signal flat, not every such curve was filed as active; the % refers to the signal ratio;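 for max response: cells co-treated with a PPAR-delta agonist as stimulator during compound exposure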); settings: HEK293T PPARd-UAS-bla, beta-lactamase FRET ratio, 18 h; 460 nm channel
Summary of the method: (§1)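 Reporter: UAS-bla under PPAR-delta response element, HEK293T host. Medium: 2% charcoal/dextran FBS. Dosing: titration, 18 hrs, 37 C. Detection: CCF4, 2 hrs RT, 405 ex/460 and 530 em.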

[2] = biological target: Peroxisome proliferator-activated receptor delta (Homo sapiens) (UniProt Q03181); experiment: as above; settings: HEK293T PPARd-UAS-bla, beta-lactamase FRET ratio, 18 h; series mostly up to 76.7 µM
Peroxisome proliferator-activated receptor delta (Homo sapiens), sequence (Q03181 whole entry, looked up): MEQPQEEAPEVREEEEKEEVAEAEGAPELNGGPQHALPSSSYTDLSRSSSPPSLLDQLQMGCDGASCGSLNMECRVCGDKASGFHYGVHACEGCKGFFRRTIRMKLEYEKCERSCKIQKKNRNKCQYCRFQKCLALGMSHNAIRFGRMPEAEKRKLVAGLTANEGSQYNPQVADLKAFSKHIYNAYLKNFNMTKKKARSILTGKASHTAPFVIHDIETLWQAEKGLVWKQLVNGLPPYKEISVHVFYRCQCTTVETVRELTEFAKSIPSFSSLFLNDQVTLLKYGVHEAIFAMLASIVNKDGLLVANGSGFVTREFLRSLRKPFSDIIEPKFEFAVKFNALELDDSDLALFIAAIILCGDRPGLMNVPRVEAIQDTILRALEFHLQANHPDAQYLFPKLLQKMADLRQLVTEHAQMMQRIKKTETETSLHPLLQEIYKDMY
Summary of the method: as §1

[3] = biological target: Vitamin D3 receptor (Homo sapiens) (UniProt P11473); experiment: qHTS assay for small molecule antagonists of vitamin D receptor signaling (AID 588541; calls by dose curve;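 note: receptor activated by calcitriol during compound treatment; % is set by controls: 0 for no effect and ±100 for the full control effect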); settings: HEK293T VDR-UAS-bla, beta-lactamase ratio, antagonist mode; series mostly up to 76.7 µM
Vitamin D3 receptor (Homo sapiens), sequence (P11473 whole entry, looked up): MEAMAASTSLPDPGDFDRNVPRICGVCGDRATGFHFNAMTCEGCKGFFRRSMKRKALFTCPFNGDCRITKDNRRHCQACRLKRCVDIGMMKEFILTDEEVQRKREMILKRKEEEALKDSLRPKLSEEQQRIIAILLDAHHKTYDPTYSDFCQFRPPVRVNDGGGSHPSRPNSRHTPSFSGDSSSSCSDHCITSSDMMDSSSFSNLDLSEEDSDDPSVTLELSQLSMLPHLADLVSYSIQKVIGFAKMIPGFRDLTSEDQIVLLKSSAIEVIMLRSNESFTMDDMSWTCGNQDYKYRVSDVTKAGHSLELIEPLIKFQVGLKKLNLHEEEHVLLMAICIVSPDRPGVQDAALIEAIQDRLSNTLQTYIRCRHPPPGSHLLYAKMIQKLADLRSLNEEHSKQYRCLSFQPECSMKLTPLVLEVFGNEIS
Summary of the method: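 VDR-UAS-bla HEK293T cells (2000/well, 2% charcoal-stripped FBS) were treated with titrated compounds plus 1-alpha,25-dihydroxyvitamin D3 (50 nM or 3 nM final) for 16 h at 37 C. CCF4 beta-lactamase fluorescence was read; Hill fits gave IC50.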

[4] = biological target: Vitamin D3 receptor (Homo sapiens) (UniProt P11473); experiment: qHTS assay for small molecule agonists of vitamin D receptor signaling (AID 588543; calls by dose curve;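 note: 0% = DMSO basal and 100% = reference agonist control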); settings: HEK293T VDR-UAS-bla, beta-lactamase ratio, 16 h; series mostly up to 76.8 µM
Summary of the method: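 GeneBLAzer VDR-UAS-bla HEK293T cells in 2% charcoal-stripped FBS medium were dosed with compound titrations for 16 h at 37 °C; CCF4 β-lactamase readout (405 nm ex, 460/530 nm em). EC50 and efficacy from Hill fits, normalized to 50 nM calcitriol (100%) and DMSO (0%).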

[5] = qHTS assay for small molecule agonists of retinoid X receptor alpha signaling (AID 588544; calls by dose curve;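 for activation: 0% = DMSO basal wells and 100% = reference agonist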); settings: HEK293T RXRa-UAS-bla, beta-lactamase reporter, 18 h; 530 nm emission
[6] = biological target: Retinoic acid receptor RXR-alpha (Homo sapiens) (UniProt P19793); experiment: as above; settings: HEK293T RXRa-UAS-bla, beta-lactamase reporter, 18 h; series mostly up to 76.7 µM
Retinoic acid receptor RXR-alpha (Homo sapiens), sequence (P19793 whole entry, looked up): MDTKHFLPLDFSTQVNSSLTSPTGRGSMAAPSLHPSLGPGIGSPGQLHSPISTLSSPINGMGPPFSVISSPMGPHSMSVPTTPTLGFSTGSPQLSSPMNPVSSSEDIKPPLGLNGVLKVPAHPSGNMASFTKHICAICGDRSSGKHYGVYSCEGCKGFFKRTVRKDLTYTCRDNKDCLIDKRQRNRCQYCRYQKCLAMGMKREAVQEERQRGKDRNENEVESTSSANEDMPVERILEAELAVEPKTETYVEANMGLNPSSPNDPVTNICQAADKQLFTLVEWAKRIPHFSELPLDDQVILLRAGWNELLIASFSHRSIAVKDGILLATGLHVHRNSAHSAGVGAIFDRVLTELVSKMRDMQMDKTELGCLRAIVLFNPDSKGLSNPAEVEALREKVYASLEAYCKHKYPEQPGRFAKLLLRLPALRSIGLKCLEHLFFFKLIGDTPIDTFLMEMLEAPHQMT

[7] = biological target: Thyroid hormone receptor beta (Homo sapiens) (UniProt P10828); experiment: qHTS assay for small molecule agonists of thyroid hormone receptor beta signaling (AID 588545; calls by dose curve;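 note: 0% = DMSO only and 100% = 10 nM T3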); settings: TR-UAS-bla GripTite HEK 293, beta-lactamase ratio, agonist mode, 18 h; series mostly up to 76.7 µM
Thyroid hormone receptor beta (Homo sapiens), sequence (P10828 whole entry, looked up): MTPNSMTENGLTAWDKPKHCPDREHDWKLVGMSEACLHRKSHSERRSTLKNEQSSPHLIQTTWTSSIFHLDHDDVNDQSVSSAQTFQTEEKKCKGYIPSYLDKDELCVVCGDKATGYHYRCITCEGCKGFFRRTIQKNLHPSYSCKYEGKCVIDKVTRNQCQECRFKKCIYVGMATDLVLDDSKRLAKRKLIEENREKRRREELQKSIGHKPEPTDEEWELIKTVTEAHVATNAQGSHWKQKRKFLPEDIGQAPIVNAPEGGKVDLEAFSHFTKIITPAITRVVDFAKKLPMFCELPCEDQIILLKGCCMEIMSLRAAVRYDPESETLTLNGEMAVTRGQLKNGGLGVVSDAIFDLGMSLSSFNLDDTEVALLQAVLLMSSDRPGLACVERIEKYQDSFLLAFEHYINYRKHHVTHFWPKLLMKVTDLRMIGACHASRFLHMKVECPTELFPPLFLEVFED
Summary of the method: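 Efficacy and EC50 values derive from Hill fits of qHTS titration data, normalized to 10 nM T3 and DMSO-only wells. HEK 293 reporter cells were stimulated for 18 hrs at 37 C, with beta-lactamase activity measured by CCF4 fluorescence.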

[8] = qHTS assay for small molecule antagonists of retinoid X receptor alpha signaling (AID 588546; active = well fitted inhibition curve with a large enough effect in the signal ratio, with a control signal flat, not every such curve was filed as active; the % refers to the signal ratio;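 note: cells stimulated with 9-cis-retinoic acid as agonist; % is set by controls: 0 for no effect and ±100 for the full control effect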); settings: HEK293T RXRa-UAS-bla, beta-lactamase ratio, antagonist mode; measured here: W530 green channel, cytotoxicity proxy
Summary of the method: (§2)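 Beta-lactamase reporter inhibition, read as CCF4 fluorescence ratio (ex 405, em 460/530 nm) after 2 h at RT. HEK293T UAS-bla cells, 2500/well, were stimulated with 9-cis-RA at 500 or 100 nM final alongside test compound for 18 h at 37 C.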

[9] = biological target: Retinoic acid receptor RXR-alpha (Homo sapiens) (UniProt P19793); experiment: as above; settings: HEK293T RXRa-UAS-bla, beta-lactamase ratio, antagonist mode
Summary of the method: as §2

[10] = biological target: Thyroid hormone receptor beta (Homo sapiens) (UniProt P10828); experiment: qHTS assay for small molecule antagonists of thyroid hormone receptor beta signaling (AID 588547; active = well fitted inhibition curve with a large enough effect in the signal ratio, with a control signal flat, not every such curve was filed as active; the % refers to the signal ratio;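 note: cells stimulated with 0.4 nM T3 agonist during compound exposure; % is set by controls: 0 for no effect and ±100 for the full control effect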); settings: TR-UAS-bla HEK293, beta-lactamase ratio, antagonist mode, 18 h
Summary of the method: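 TR-UAS-bla GripTite HEK293 cells in 2% charcoal/dextran FBS medium were preincubated 4 h at 37 C, given compound (0.59 nM to 92 uM) plus 0.4 nM T3 (final) for 18 h, then CCF4 for 2 h at RT; Hill fit gave IC50.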

[11] = qHTS assay for small molecule activators of the p53 signaling pathway (AID 651743; active = well fitted activation curve with a large enough effect in the signal ratio, not every such curve was filed as active; the % refers to the signal ratio; note: % of control where 0% means no effect); settings: HCT-116 p53RE-bla, beta-lactamase FRET ratio, 16 h; activation: stronger effect = higher value
Summary of the method: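 Cell-based beta-lactamase reporter (p53 response elements, HCT-116 background). After a 5-hour preincubation, cells received compound for 16 hours at 37 C; substrate development ran 2 hours at room temperature.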

[12] = qHTS assay for small molecule activators of the nuclear factor-kappa B (NF-kB) signaling pathway (AID 651749; active = well fitted activation curve with a large enough effect in the signal ratio; the % refers to the signal ratio; note: % of control where 0% means no effect); settings: NF-kB-bla ME-180 cells, beta-lactamase FRET ratio, 16 h; activation: stronger effect = higher value
Summary of the method: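 Screening used 2,000 ME-180 reporter cells per well exposed to pinned compound (23 nL) or DMSO; after 16 hr at 37C, beta-lactamase expression under NF-kB control was assessed through FRET.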

[13] = qHTS assay for environmental chemicals that activate the Aryl hydrocarbon Receptor (AhR) signaling pathway (AID 651777); settings: 1A2-DRE human hepatoma cells, luciferase, 24 h; activation: stronger effect = higher value; note: % of control where 0% means no effect; nearly all actives have a fitted effect of over 15% in size
Summary of the method: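 Luminescence (One-Glo, 30 min, room temperature) reports AhR-driven luciferase in stably transfected human hepatoma cells bearing DRE and CYP1A2 promoter. Cells (1,200/well) were treated with compound for 24 hr at 37 C in qHTS format.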

[14] = qHTS assay for small molecule agonists of the antioxidant response element (ARE) signaling pathway measured by Nrf2-dependant transcriptional activity (AID 720636; active = well fitted curve in the direction sought with a large enough effect in the repeat runs; an effect the other way counts as inactive or inconclusive; note: % of control where 0% means no effect); settings: ARE-luc HepG2, Nrf2 luciferase reporter, 16 h; series mostly up to 92.4 µM
Summary of the method: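 Nrf2-dependent transcription read as ONE-Glo luciferase signal from ARE-luc HepG2 reporter cells after 16 hr compound treatment at 37 C, 5% CO2, in assay medium with 1% dialyzed FBS.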

[15] = qHTS assay for small molecule agonists of the antioxidant response element (ARE) signaling pathway measured by Nrf2-dependant transcriptional activity - cell viability counter screen (AID 720653; active = well fitted curve in the direction sought with a large enough effect in the repeat runs; an effect the other way counts as inactive or inconclusive; note: % is set by controls: 0 for no effect and ±100 for the full control effect); settings: ARE-bla HepG2 viability, CellTiter-Glo ATP luminescence, 16 h; max response: stronger effect = lower value
Summary of the method: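 ARE-bla HepG2 cells (2,000/well) rested 5 hrs at 37C/5% CO2, then exposed to compounds in DMSO for 16 hrs. Viability was read in the same wells as intracellular ATP by luminescence, 30 min at room temperature after reagent addition.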

[16] = qHTS assay for cell viability of HEK293 cells (AID 743288); settings: ATP luminescence (CellTiter-Glo), 18 h; max response: stronger effect = lower value; note: % is set by controls: 0 for no effect and ±100 for the full control effect; nearly all actives have a fitted effect of over 50% in size
Summary of the method: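 Parental HEK293 cells were seeded at 2,000 cells/well, rested at least 5 h at 37 C, then exposed to compounds in DMSO for 18 h at 37 C. Viability was read as ATP-dependent luciferase luminescence after 30 min at room temperature.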

[17] = qHTS assay for cell viability of the p53RE-bla HCT-116 cell line (AID 743292); settings: p53RE-bla HCT-116 viability, ATP luminescence, 16 h; series mostly up to 95 µM; note: % is set by controls: 0 for no effect and ±100 for the full control effect; nearly all actives have a fitted effect of over 55% in size
Summary of the method: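 ATP-based luminescent viability (CellTiter-Glo, 30 min RT) after 16 h compound treatment at 37 C of p53RE-bla HCT-116 cells, seeded at 4,000 cells/well and rested 5 h before dosing.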

[18] = biological target: Nuclear receptor subfamily 1 group I member 2 (Rattus norvegicus) (UniProt Q9R1A7); experiment: qHTS assay for small molecule activators of the rat pregnane X receptor (rPXR) signaling pathway (AID 651751; call rule not given here; note: 0% is about no effect); settings: rPXR reporter cells, luciferase (One-Glo), 24 h
Nuclear receptor subfamily 1 group I member 2 (Rattus norvegicus), sequence (Q9R1A7 whole entry, looked up): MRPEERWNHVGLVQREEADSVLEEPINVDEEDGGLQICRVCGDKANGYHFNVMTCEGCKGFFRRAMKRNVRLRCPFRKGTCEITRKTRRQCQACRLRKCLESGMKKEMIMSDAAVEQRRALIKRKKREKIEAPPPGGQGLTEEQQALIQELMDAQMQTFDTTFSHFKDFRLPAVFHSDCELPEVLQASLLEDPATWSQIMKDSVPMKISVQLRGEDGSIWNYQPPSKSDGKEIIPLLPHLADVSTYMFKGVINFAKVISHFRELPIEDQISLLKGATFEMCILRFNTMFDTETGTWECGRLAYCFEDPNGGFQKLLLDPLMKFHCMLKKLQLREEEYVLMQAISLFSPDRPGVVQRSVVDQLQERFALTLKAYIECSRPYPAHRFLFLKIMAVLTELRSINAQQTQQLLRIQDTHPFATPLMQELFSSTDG

[19] = qHTS assay for small molecule activators of the human pregnane X receptor (PXR) signaling pathway (AID 720659; call rule not given here; note: 0% is about no effect); settings: DPX-2 HepG2 CYP3A4-luciferase, 24 h; series mostly up to 92.3 µM
[20] = biological target: Peroxisome proliferator-activated receptor alpha (Homo sapiens) (UniProt Q07869); experiment: qHTS assay for small molecule agonists of the peroxisome proliferator-activated receptor alpha (PPARalpha) signaling pathway (AID 651778); settings: PathHunter PPARalpha complementation, chemiluminescence, 6 h; max response: stronger effect = higher value; note: % of control where 0% means no effect
Peroxisome proliferator-activated receptor alpha (Homo sapiens), sequence (Q07869 whole entry, looked up): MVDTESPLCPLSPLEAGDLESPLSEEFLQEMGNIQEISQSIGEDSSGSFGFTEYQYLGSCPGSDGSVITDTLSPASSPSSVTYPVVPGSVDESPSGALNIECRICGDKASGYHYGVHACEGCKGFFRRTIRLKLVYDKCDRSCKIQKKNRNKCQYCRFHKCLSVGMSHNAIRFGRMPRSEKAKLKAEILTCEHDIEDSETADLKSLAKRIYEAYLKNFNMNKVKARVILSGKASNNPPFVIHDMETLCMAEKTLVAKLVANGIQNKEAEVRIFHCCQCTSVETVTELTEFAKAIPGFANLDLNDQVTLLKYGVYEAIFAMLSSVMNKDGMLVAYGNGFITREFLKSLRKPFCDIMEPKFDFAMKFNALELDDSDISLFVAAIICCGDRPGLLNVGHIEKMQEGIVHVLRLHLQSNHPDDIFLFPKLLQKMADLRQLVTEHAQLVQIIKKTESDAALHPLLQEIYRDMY
Summary of the method: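 Cells plated at 2,000/well and held overnight at 37 C, 5% CO2, then compound added by pin tool for 6 hr; after PathHunter detection reagent and 60 min at room temperature, chemiluminescence from enzyme complementation was read.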

Row | Compound | max response [1] [%] | Potency [2] | Potency [3] | outcome [4] | max response [5] [%] | Potency [6] | Potency [7] | max response [8] [%] | max response [9] | activity change % (negative = inhibition) [10] | activation [11] | activation [12] | activation [13] | Potency [14] | max response [15] | max response [16] | Potency [17] | max response [18] | outcome [19] | max response [20]
1 | CCCCOCCOCCOCCO | -4.48 | inactive | inactive | inactive | -9.78 | inactive | inactive | 1.39 | -1.08% (inactive) | -0.828% (inactive) | 2.9% (inactive) | -0.915% (inactive) | 1.2% (inactive) | inactive | 5.3% (inactive) | -2.85% (inactive) | inactive | 2.44% (inactive) | inactive | 
2 | CC1(C)C(=O)NC(=O)N1CO | 11.7 | inactive |  |  | -10.3 | inactive | inactive | -6.79 | -4.89% (inactive) |  |  | -2.55% (inactive) | 1.93% (inactive) | inactive | -2.23% (inactive) | -2.85% (inactive) | inactive | 1.33% (inactive) | inactive | -1.57% (inactive)
3 | CSC(=O)c1cccc2nnsc12 | 21.6 | inactive | inactive |  | -10.1 | inactive | inactive | -10.7 | 12.7% (inactive) |  | 1.69% (inactive) |  | 0.806% (inactive) | inactive | 15.6% (inactive) | 3.92% (inactive) |  |  | inactive | -3.32% (inactive)
4 | CC1(C)C(C=C(Cl)Cl)[C@H]1C(=O)OCc1cccc(Oc2ccccc2)c1 (some centres not stated) | 35.5 | inactive | inactive |  |  |  |  | -16.1 | -0.468% (inactive) | 5.41% (inactive) |  |  |  | inactive |  | -12.9% (inactive) | inactive |  |  | -1.89% (inactive)
5 | CC(C)(C)c1n[nH]c(=O)n(N)c1=O | -9.84 | inactive |  | inactive | -20 | inactive | inactive | -5.34 | -3.59% (inactive) | 0.427% (inactive) | 1.96% (inactive) | 0.103% (inactive) | -0.927% (inactive) | inactive | -8.89% (inactive) | -15.1% (inactive) | inactive | 8.96% (inactive) | inactive | 0.89% (inactive)
6 | C[Si](C)(C)N[Si](C)(C)C |  |  | inactive |  | -0.733 | inactive | inactive | -10.7 | 1.24% (inactive) | -1.93% (inactive) | 1.4% (inactive) |  | 1.22% (inactive) | inactive | 1.14% (inactive) | -5.89% (inactive) | inactive |  |  | -0.0059% (inactive)
7 | NCCCCCCCCCCC(=O)O | 0.715 | inactive | inactive | inactive | -7.72 | inactive |  |  |  | -1.93% (inactive) | 0.322% (inactive) | -0.282% (inactive) | 6.19% (inactive) |  | -2.31% (inactive) | -12% (inactive) |  | 1.01% (inactive) |  | -1.64% (inactive)
8 | CCOC(=O)COc1cc(-n2ncc(C(F)(F)F)c(C)c2=O)c(F)cc1Cl | -4.58 | inactive | inactive | inactive | 9.89 | inactive | inactive |  |  | -20.3% (inactive) | 2.36% (inactive) |  | -2.83% (inactive) | inactive | 9.1% (inactive) | 2.7% (inactive) |  | -8.22% (inactive) | inactive | 
9 | CN(C)c1nc(=O)n(C2CCC(O)CC2)c(=O)n1C (configuration not stated) | 20.4 | inactive | inactive | inactive | -9.86 | inactive | inactive |  |  | 11.1% (inactive) | 2.9% (inactive) | -0.848% (inactive) | -0.637% (inactive) | inactive | 6.16% (inactive) | -7.57% (inactive) | inactive | -1.79% (inactive) | inactive | -3.35% (inactive)
10 | C[Si]1(C)N[Si](C)(C)N[Si](C)(C)N1 |  |  |  |  | -6.42 | inactive | inactive | -13.1 | -7.51% (inactive) | 17.9% (inactive) | -5.2% (inactive) | -2.89% (inactive) |  | inactive | -8.08% (inactive) | -3.76% (inactive) | inactive | 1.59% (inactive) | inactive | -0.733% (inactive)
11 | Cc1ccc(C(C)(C)C)c(O)c1 |  |  | inactive | inactive | -12.1 | inactive | inactive | -16 | -3.16% (inactive) |  | -4.17% (inactive) | 0.363% (inactive) | 1.48% (inactive) | inactive | 6.52% (inactive) | -6.81% (inactive) |  | 1.73% (inactive) |  | -0.656% (inactive)
12 | COC(=O)c1ccc(C(=O)OC)cc1 |  |  | inactive | inactive | -4.51 | inactive | inactive | -0.742 |  |  | -5.18% (inactive) | -0.624% (inactive) | 2.27% (inactive) | inactive | -4.69% (inactive) | -3.92% (inactive) | inactive | 2.11% (inactive) |  | -0.437% (inactive)
13 | CCC(=O)C1C(=O)CC(C(=O)O)CC1=O (configuration not stated) |  |  |  | inactive | -10.4 | inactive | inactive |  |  |  | 2.03% (inactive) | 0.776% (inactive) | -0.512% (inactive) | inactive | 14.2% (inactive) | 6.24% (inactive) |  | -8.49% (inactive) | inactive | 
